Assay outcomes: PubChem, several laboratories
Rows were chosen to be rich in hits. Some 0.5% of all compounds tested hit in one or more screens of this group.
E coli growth-1: E. coli V3065 growth inhibition, primary screen, counter-screen for AddAB inhibitor project, absorbance, OD600 | 18 h | inhibition, % at 11.9 µM | hit rate 0.27% among 330,000;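 active = inhibition above the campaign's mean inhibition across all tested compounds plus 3 SD, cut at about 9.9% in these data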;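 note: uninfected addAB+ strain grown without phage in ampicillin broth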
Tat export inh: E. coli Tat export inhibitors, primary screen, MC4100, TorA-mCherry reporter, fluorescence, single point; inhibition, % at 10 µM; hit rate 0.036% among 340,000; AID 488895, 2010;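 active = mean replicate inhibition at least 50% and at least half of replicates individually reaching 50%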;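 note: exported cargo escapes ClpAP degradation while cytoplasmic cargo is degraded and loses fluorescence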
E coli growth-2: E. coli growth inhibition, primary screen, OD600; Escherichia coli growth, 23 h; stronger effect = lower value; OD600 absorbance (no concentration beside the values); hit rate 0.21% among 330,000; AID 1053175, 2014;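 active = OD600 absorbance below the run mean of sample wells minus 3.6 SD, in any replicate, cut at about 0.56 in these data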
phage Ecoli inh: growth loss of phage-infected E. coli, primary screen, RecBCD inhibitor project, absorbance, with phage, HTS. inhibition, % at 11.9 µM. hit rate 0.26% among 360,000; in the data active = inhibition above about 11%
AddAB inh: growth inhibition of E. coli expressing H. pylori AddAB, primary screen, AddAB inhibitor project, absorbance; inhibition, % at 11.9 µM; hit rate 0.29% among 330,000; AID 435030, 2010; in the data active = inhibition above about 12%
AddAB conf: growth loss of phage-infected E. coli expressing H. pylori AddAB, confirmation, AddAB inhibitor project, absorbance, E. coli V3065, T4 phage, triplicate; shares compounds with AddAB inh; OD; T4 phage with gene 2 nonsense mutations; inhibition, % at 11.9 µM; hit rate 64% among 880; AID 488942, 2010;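 active = mean inhibition above a set limit taken from the earlier primary screen, cut at about 13% in these data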;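 note: higher means less bacterial growth since AddAB block lets phage replicate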
RecBCD counter: growth loss of RecBCD+ E. coli with mutant T4 phage, counter-screen for AddAB inhibitor project, absorbance, V66 E. coli. OD growth. shares compounds with AddAB inh. hit rate 73% among 880. AID 488955, 2010. inhibition, % at 11.9 µM;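 active = mean inhibition above the mean of solvent-only control wells plus 3 SD, cut at about 4% in these data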;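 note: optical density read after an 18 h incubation at 37 °C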
bact viab count: bacterial viability inhibition counter-screen, confirmation, counter-screen for AddAB inhibitor project, absorbance. hit rate 35% among 880. shares compounds with AddAB inh. inhibition, % at 11.9 µM. AID 488956, 2010. absorbance (AddAB counterscreen); in the data active = inhibition above about 25%
RecBCD conf: growth loss of phage-infected RecBCD+ E. coli, confirmation, RecBCD inhibitor project, absorbance, E. coli V66, T4 gene 2 phage; shares compounds with phage Ecoli inh; E. coli V66 + T4 2- phage, growth OD; inhibition, % at 11.9 µM; hit rate 45% among 890; AID 651982, 2013;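 active = mean inhibition over triplicates exceeding the hit threshold derived in the original primary screen, cut at about 11% in these data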
Ecoli viability: E. coli viability inhibition, counter-screen for RecBCD inhibitor project, absorbance, high throughput | shares compounds with phage Ecoli inh | absorbance (OD) growth | inhibition, % at 11.9 µM | hit rate 29% among 890; in the data active = inhibition above about 20%;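 note: E. coli strain V66 grown with compound alone and no phage infection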
AddAB counter: growth loss of phage-infected AddAB-carrying E. coli, confirmation, counter-screen for RecBCD inhibitor project, absorbance, E. coli V3065, T4 phage. shares compounds with phage Ecoli inh. E. coli expressing H. pylori AddAB + T4 phage, OD growth; gene 2 mutant T4, recBCD-deleted host. inhibition, % at 11.9 µM. hit rate 45% among 890;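 active = mean inhibition above the solvent-only control wells' mean plus 3 SD, cut at about 22% in these data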;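 note: higher means less bacterial growth from phage killing when AddAB is blocked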
Numbers stand for hits; i = inactive; ? = inconclusive; nt = not tested or not shown.

SMILES	E coli growth-1	Tat export inh	E coli growth-2	phage Ecoli inh	AddAB inh	AddAB conf	RecBCD counter	bact viab count	RecBCD conf	Ecoli viability	AddAB counter
CCCC(=O)NC(c1ccccc1)c1ccc2cccnc2c1O (stereo not given)	32	i	nt	20	24	26	25	i	18	24	29
Cc1ccc(/C=N/NS(=O)(=O)c2ccc([N+](=O)[O-])cc2)o1	i	i	nt	i	i	nt	nt	nt	nt	nt	nt
COc1ccc(NC(=O)CSc2nnc(Cc3cccn3C)n2-c2ccc(OC)cc2)cc1	i	i	i	i	i	nt	nt	nt	nt	nt	nt
CC(C)(C)c1ccc(OCCCC(=O)NNC(=O)c2ccccc2O)cc1	14	i	i	13	20	i	10	i	i	i	i
Cc1cc(C)c2c(N=NN(C)C)[nH]nc2n1	78	i	i	14	39	97	8.6	54	12	i	70
Cc1ccc(NC(=O)C(c2ccccc2)c2ccccc2)nc1	i	i	i	i	i	nt	nt	nt	nt	nt	nt
S=c1[nH]nc(-c2ccco2)n1N=Cc1ccc(Br)s1	nt	nt	i	nt	nt	nt	nt	nt	nt	nt	nt
CCCCCCn1cc(C(=O)O)c(=O)c2cc(F)c(N3CCN(C)CC3)cc21	i	i	i	nt	i	nt	nt	nt	nt	nt	nt
O=C(CN1C(=O)S/C(=C\c2ccccc2)C1=O)NNC(=O)c1ccccc1O	17	i	i	14	19	16	14	i	i	i	i
COC(=O)C1=C(C)N(Cc2ccccc2C(F)(F)F)C(=NCc2cccc(C(F)(F)F)c2)NC1c1ccc(C(F)(F)F)cc1 (stereo not given)	nt	nt	nt	i	nt	nt	nt	nt	nt	nt	nt
O=c1c2cc(Br)ccc2nc(-c2cccc(C(F)(F)F)c2)n1O	16	i	i	17	16	i	16	i	i	i	i
Nc1c(Cl)ncnc1N/N=C/c1ccc2ccccc2n1	24	i	nt	26	27	23	18	i	11	i	i
CC(C)Nc1ccc(Nc2ccnc3cc4ccccc4cc23)cc1	i	i	i	i	i	nt	nt	nt	nt	nt	nt
O=C(NC(NC(=S)Nc1ccc(Cl)c(Cl)c1)C(Cl)(Cl)Cl)c1ccco1 (stereo not given)	14	i	i	14	14	20	13	i	i	i	i
CCCCSC(=S)NC1CCS(=O)(=O)C1 (stereo not given)	i	i	i	i	i	nt	nt	nt	nt	nt	nt
C=C(C)C(=O)N1CC2(CC(c3cccc(NC(=O)CC(c4ccccc4)c4ccccc4)c3)=NO2)CC1C(N)=O (stereo not given)	nt	nt	i	nt	nt	nt	nt	nt	nt	nt	nt
Fc1ccc(Nc2nnc(C(F)(F)F)s2)cc1Cl	16	i	0.44	14	14	17	19	i	i	i	i
CC1(C(=O)N/N=C/c2ccc([N+](=O)[O-])o2)CC1(Br)Br (stereo not given)	i	i	nt	i	i	nt	nt	nt	nt	nt	nt
CCCCC(=O)NC(c1ccc(C(C)C)cc1)c1ccc2cccnc2c1O (stereo not given)	20	i	i	17	17	18	15	i	i	i	i
O=c1ccsn1Cc1ccccc1	i	i	0.044	14	75	102	29	26	i	i	77
O=C1/C(=C/c2cccnc2)Oc2cc(OS(=O)(=O)c3ccccc3)ccc21	i	?	i	nt	i	nt	nt	nt	nt	nt	nt
N#Cc1ccc(NC(=O)Nc2ccc(Cl)cc2)cc1	15	i	0.49	13	16	16	18	i	14	i	i
CC(=N/N=C1\NC(=O)C(C)S1)c1ccco1 (stereo not given)	nt	nt	i	nt	nt	nt	nt	nt	nt	nt	nt
Cc1nc2ccccc2n1/N=C/c1ccc([N+](=O)[O-])o1	98	i	nt	12	100	103	25	103	i	i	100
Cc1ccc(C(C)C)c(OCc2ccc(C(=O)N/N=C/c3ccc(O)cc3O)cc2)c1	15	i	nt	27	13	15	18	i	14	i	24
SMILES	E coli growth-1	Tat export inh	E coli growth-2	phage Ecoli inh	AddAB inh	AddAB conf	RecBCD counter	bact viab count	RecBCD conf	Ecoli viability	AddAB counter
C=CCC(CC(=O)NC(CO)Cc1ccccc1)C(=O)NC(COC(=O)C(CC=C)Cc1ccc(F)cc1)Cc1ccccc1 (stereo not given)	nt	nt	i	nt	nt	nt	nt	nt	nt	nt	nt
CCCCC(=O)NC(c1ccccc1Cl)c1ccc2cccnc2c1O (stereo not given)	28	i	nt	21	19	22	19	i	14	i	24
O=C(Nc1cccc(Cl)c1)Nc1cccc(Cl)c1	i	i	i	i	i	nt	nt	nt	nt	nt	nt
N#C/C(=C\c1ccc([N+](=O)[O-])o1)c1nc2ccccc2[nH]1	17	nt	i	13	94	100	16	94	11	i	76
O=C(NN=Cc1ccc(F)cc1)c1ccncc1	nt	nt	i	nt	nt	nt	nt	nt	nt	nt	nt
O=C(CCc1ccc(S(=O)(=O)N2CCOCC2)cc1)NN=Cc1cccc(O)c1	nt	nt	i	nt	nt	nt	nt	nt	nt	nt	nt
CC(=O)NC(c1ccc(C(C)C)cc1)c1ccc2cccnc2c1O (stereo not given)	24	i	nt	23	20	15	17	i	13	i	i
Cc1cc(C=NNC(=O)c2cccc([N+](=O)[O-])c2)c(C)n1-c1ccc(Cl)cc1Cl	nt	nt	i	nt	nt	nt	nt	nt	nt	nt	nt
Cc1cc(C)c2c(NC(N)=S)n[nH]c2n1	i	i	i	i	i	nt	nt	nt	nt	nt	nt
CC=CC(=O)Nc1cccc(C2=NOC3(C2)CC(C(N)=O)N(C(=O)C(c2ccccc2)c2ccccc2)C3)c1 (stereo not given)	nt	nt	i	nt	nt	nt	nt	nt	nt	nt	nt
N#C/C(=C(/O)c1ccc([N+](=O)[O-])o1)c1nc2ccccc2[nH]1	13	i	0.47	13	19	96	63	98	35	64	101
C=CC1c2ccccc2N(S(=O)(=O)c2ccc(C)cc2)C(c2ccc(OC(C)=O)cc2)C1(C#N)C#N (stereo not given)	nt	nt	i	nt	nt	nt	nt	nt	nt	nt	nt
CC(=O)NC(c1cccc([N+](=O)[O-])c1)c1ccc2cccnc2c1O (stereo not given)	nt	i	nt	i	nt	nt	nt	nt	nt	nt	nt
CCn1cc(C(=O)OCC(=O)c2cc(C)n(-c3ccccc3)c2C)c(=O)c2ccc(C)nc21	i	i	i	i	i	nt	nt	nt	nt	nt	nt
CC(=O)c1ccc(-c2ccc(C3C4C=CCC[C@@]4(C)C(=O)N3Cc3ccccc3)c(F)c2)cc1 (stereo not given in full)	nt	nt	i	nt	nt	nt	nt	nt	nt	nt	nt
Cc1cccc(C)c1OCc1cc(C(=O)N(C)Cc2nc3ccccc3[nH]2)no1	17	i	i	14	26	19	11	i	i	i	38
